Inconclusive results are not listed. The source made the active and inactive calls. Unless noted, the call rests on the fitted dose curve; in most records, active means well fitted curve in the direction sought with a large enough effect; inconclusive means small, poorly fitted or top-dose-only effect, or another doubt; inactive means no such curve, though single readings can be large; an effect the other way counts as inactive or inconclusive.
Experiments:
[1] = target: Lysosomal acid glucosylceramidase (Homo sapiens) (UniProt P04062); test: Glucocerebrosidase-p2 (AID 348; in the data active means potency below about 10 µM; further: potency means the concentration at half of the fitted maximal effect); conditions: purified GBA, blue fluorogenic substrate, 40 min
Chain of Lysosomal acid glucosylceramidase (Homo sapiens) (P04062 whole entry, looked up): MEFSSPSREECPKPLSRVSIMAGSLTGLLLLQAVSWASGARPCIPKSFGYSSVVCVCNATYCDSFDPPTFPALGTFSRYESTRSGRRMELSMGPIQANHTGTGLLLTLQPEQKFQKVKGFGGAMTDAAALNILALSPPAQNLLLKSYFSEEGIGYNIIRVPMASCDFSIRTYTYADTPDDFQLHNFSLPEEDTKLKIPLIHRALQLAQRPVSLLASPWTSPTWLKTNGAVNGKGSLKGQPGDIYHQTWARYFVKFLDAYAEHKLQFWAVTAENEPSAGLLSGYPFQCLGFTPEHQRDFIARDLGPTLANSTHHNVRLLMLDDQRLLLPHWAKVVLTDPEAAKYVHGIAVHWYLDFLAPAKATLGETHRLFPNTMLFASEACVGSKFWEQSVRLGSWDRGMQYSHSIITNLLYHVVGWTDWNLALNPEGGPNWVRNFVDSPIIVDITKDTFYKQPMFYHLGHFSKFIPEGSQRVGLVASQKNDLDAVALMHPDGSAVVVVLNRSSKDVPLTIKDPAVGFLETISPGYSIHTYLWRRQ
How it was run: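 Compounds titrated from 0.6 nM upwards against 0.2 nM enzyme in pH 5.9 citric acid/KH2PO4, taurocholate, tween-20; blue fluorogenic substrate 80 uM, 40 min room temperature, stopped and read Ex 365/Em 440 for AC50.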

[2] = AP1 Signaling Pathway (AID 357; active means well fitted curve in either direction with a large enough effect, not every such curve was filed as active; further: on the % scale 0 is the no-effect control and ±100 the full control effect); conditions: ME-180 AP-1-bla reporter, EGF-induced, beta-lactamase ratio, 5 h; at 7.69 µM (top of the series) unless noted
How it was run: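 Titration-series screen for positive or negative modulators of EC50 EGF-induced signaling in ME-180 cells carrying an AP-1-driven beta-lactamase reporter. After 5 hours at 37 degrees Celsius, CCF4 460nm/530nm emission ratio gave %Activity; AC50 values derived.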

[3] = target: Cytochrome P450 1A2 (Homo sapiens) (UniProt P05177); test: p450-cyp1a2 (AID 410; calls by dose curve; further: potency means the concentration at half of the fitted maximal effect;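 on activity change, negative = inhibition: -100% = full effect of reference inhibitor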); conditions: recombinant CYP1A2, luciferin-ME demethylation, luminescence; series mostly up to 57 µM
Chain of Cytochrome P450 1A2 (Homo sapiens) (P05177 whole entry, looked up): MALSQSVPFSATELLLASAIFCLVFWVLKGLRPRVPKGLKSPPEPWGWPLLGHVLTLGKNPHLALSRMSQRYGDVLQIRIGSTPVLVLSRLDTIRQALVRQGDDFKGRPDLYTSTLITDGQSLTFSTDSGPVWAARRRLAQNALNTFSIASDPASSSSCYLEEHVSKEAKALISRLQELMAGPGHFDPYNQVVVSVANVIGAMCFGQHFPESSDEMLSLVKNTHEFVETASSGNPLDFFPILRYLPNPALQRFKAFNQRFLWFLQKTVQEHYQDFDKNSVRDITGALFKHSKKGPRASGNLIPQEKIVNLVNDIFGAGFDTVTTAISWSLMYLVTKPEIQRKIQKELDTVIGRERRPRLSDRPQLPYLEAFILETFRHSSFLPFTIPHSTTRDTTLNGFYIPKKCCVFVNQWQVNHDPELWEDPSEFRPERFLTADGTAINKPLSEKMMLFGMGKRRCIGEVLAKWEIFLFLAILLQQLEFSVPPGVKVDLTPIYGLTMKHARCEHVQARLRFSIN
How it was run: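 20nM CYP1A2 with 100uM Luciferin-ME (at Km) in 100mM KPO4; compound preincubated 10 min, NADPH regeneration added, 60 min at room temperature. Luciferin quantified by luminescence after detection reagent; normalized to 57 uM furafylline.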

[4] = NFAT Signaling Pathway (AID 444; active means well fitted curve in either direction with a large enough effect, not every such curve was filed as active;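 further: carbachol stimulus at about its EC50 of 1 µM final; on the % scale 0 is the no-effect control and ±100 the full control effect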); conditions: Jurkat NFAT-bla M1, carbachol, beta-lactamase ratio, 5 h; at 7.69 µM (top of the series) unless noted
How it was run: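 Read-out: CCF4 FRET ratio (460 nm/530 nm) after 1 h RT dye loading, used for %activity and AC50 from titration series. Cells: Jurkat NFAT-β-lactamase/M1 line, treated with compound plus 1 uM carbachol for 5 h, 37 °C.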

[5] = Stat Signaling Pathway (AID 446; active means well fitted curve in either direction with a large enough effect, not every such curve was filed as active;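 further: ME-180 cervical cancer cells given 40 pM IL-6 alongside compound; SIE-controlled beta-lactamase reporter measured as 460/530 nm FRET emission ratio; on the % scale 0 is the no-effect control and ±100 the full control effect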); conditions: ME-180 SIE beta-lactamase reporter, IL-6 stimulated, 5 h; at 7.69 µM (top of the series) unless noted
How it was run: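 ME-180 cells carrying a SIE-driven beta-lactamase reporter are stimulated with 40 pM IL-6 for 5 h at 37C in the presence of compound. The 460/530 nm FRET substrate ratio is read after 2.5 h at RT. Data are normalised to 300 pM IL-6 and to 125 nM JAK inhibitor controls.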

[6] = target: Glucocorticoid receptor (Homo sapiens) (UniProt P04150); test: GR-GFP Redistribution (AID 450;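 active means compounds whose dose series gives a full or clear partial fitted curve of increased nuclear translocation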; further: potency means the concentration at half of the fitted maximal effect); conditions: U2OS GR-GFP nuclear translocation, laser cytometry, 2 h
Chain of Glucocorticoid receptor (Homo sapiens) (P04150 whole entry, looked up, the tested form may be a part): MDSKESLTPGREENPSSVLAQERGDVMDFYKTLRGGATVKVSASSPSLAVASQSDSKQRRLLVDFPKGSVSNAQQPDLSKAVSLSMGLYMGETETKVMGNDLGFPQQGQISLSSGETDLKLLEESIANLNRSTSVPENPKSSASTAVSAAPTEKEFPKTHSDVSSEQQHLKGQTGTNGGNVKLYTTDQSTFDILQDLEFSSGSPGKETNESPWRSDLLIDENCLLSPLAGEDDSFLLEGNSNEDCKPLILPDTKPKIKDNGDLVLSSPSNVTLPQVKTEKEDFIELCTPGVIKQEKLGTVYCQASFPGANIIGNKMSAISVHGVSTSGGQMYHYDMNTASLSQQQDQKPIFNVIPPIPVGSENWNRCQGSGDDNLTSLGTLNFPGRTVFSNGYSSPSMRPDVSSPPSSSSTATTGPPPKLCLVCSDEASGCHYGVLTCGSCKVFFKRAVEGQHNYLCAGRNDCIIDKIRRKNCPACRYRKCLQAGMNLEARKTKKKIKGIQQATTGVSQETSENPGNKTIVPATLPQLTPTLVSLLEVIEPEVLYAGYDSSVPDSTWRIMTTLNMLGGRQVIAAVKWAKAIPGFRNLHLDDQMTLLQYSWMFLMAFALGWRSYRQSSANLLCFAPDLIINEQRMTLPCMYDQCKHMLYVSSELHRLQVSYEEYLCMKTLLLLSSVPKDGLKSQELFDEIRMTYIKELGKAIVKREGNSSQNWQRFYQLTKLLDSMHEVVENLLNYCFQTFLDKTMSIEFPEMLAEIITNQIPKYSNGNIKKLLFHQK

[7] = target: Glucocorticoid receptor (Homo sapiens) (UniProt P04150); test: GR-EFC Redistribution (AID 451; calls by dose curve; further: potency means the concentration at half of the fitted maximal effect); conditions: CHO-K1 GR-EFC translocation, beta-gal luminescence, 2 h
How it was run: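 Translocation of GR-ED fusion to nuclear EA restores b-gal, read by luminescence after 1 h room-temperature detection. Engineered CHO-K1 biosensor cells, 1,000/well, exposed 2 h at 37 C to titrations up to 46 uM final.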

[8] = target: Mitogen-activated protein kinase 10 (Mus musculus) (UniProt Q61831); test: JNK3 AlphaScreen Assay (AID 530; active means well fitted curve in either direction with a large enough effect, not every such curve was filed as active;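 further: kinase came from lysate of stimulated human HepG2 cells; signal reports phosphorylation of biotinylated GST-cJun 1-79 at Ser73 with 10 µM ATP; on the % scale 0 is the no-effect control and ±100 the full control effect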); conditions: JNK3 lysate, c-Jun phosphorylation; series mostly up to 57.1 µM
How it was run: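 Compound titrations were preincubated 15 minutes at room temperature with substrate, antibody and pre-activated JNK3-containing HepG2 lysate. Reactions were started with 10 uM ATP and stopped with EDTA-containing bead buffer for AlphaScreen detection.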

[9] = target: 3',5'-cyclic-AMP phosphodiesterase 4B (Homo sapiens) (UniProt Q07343); test: qHTS Assay for Inhibitors of PDE-IV (AID 607; active means well fitted activation curve with a large enough effect in the main read-out, with a control signal flat, not every such curve was filed as active; further: % of control where 0% means no effect); conditions: HEK293 ACTOne CNG channel cells, membrane potential fluorescence; series mostly up to 22.9 µM
Chain of 3',5'-cyclic-AMP phosphodiesterase 4B (Homo sapiens) (Q07343 whole entry, looked up): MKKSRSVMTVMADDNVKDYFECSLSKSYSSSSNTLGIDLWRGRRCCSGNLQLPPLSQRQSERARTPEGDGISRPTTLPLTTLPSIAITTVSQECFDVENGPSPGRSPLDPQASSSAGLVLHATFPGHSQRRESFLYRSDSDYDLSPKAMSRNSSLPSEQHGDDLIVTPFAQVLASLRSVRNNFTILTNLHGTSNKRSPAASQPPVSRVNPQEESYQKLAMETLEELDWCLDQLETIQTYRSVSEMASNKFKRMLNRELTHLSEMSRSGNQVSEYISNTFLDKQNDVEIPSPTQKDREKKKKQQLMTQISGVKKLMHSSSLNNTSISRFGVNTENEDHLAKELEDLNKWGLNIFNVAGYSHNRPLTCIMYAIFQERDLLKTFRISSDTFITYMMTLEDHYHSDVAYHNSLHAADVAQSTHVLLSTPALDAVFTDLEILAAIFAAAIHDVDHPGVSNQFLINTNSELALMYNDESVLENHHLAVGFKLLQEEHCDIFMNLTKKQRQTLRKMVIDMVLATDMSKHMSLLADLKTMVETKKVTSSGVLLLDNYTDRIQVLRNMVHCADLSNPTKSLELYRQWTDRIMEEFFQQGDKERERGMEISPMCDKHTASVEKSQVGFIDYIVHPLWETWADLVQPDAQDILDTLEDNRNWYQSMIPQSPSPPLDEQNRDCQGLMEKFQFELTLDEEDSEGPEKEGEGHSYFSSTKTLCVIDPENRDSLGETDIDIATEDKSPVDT
How it was run: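 HEK293 ACTOne cells with CNG channel (1000/well), endogenous PDE4; membrane potential dye, compounds up to 22.9 uM final. Fluorescence Ex 535/Em 590; RO 20-1724 (100 uM final) as reference.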

[10] = target: Cytochrome P450 3A4 (Homo sapiens) (UniProt P08684); test: qHTS Assay for Inhibitors and Substrates of Cytochrome P450 3A4 (AID 884); conditions: recombinant CYP3A4, Luciferin-PPXE luminescence; series mostly up to 57.1 µM; further: potency means the concentration at half of the fitted maximal effect; nearly all actives have a fitted effect of over 50% in size
Chain of Cytochrome P450 3A4 (Homo sapiens) (P08684 whole entry, looked up): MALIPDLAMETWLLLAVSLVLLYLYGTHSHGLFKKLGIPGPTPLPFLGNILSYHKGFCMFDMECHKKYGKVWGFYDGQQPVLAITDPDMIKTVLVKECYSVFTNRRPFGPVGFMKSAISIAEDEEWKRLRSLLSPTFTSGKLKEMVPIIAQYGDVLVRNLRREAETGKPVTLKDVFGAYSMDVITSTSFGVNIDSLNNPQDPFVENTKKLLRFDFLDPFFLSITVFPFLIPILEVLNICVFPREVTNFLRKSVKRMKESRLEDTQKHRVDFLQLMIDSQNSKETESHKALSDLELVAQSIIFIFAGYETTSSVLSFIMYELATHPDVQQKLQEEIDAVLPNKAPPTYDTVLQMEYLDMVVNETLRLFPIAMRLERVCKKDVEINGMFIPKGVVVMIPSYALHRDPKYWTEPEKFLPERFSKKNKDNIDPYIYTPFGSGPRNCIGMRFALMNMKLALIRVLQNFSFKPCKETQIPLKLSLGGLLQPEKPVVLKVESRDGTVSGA
How it was run: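 20 nM human CYP3A4 with 25 uM Luciferin-PPXE (at KM) in 200 mM KPO4, preincubated 10 min with compound; NADPH regeneration started a 60 min RT reaction. Luciferin detected by luminescence, normalized to 57 uM ketoconazole as full inhibition.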

[11] = target: Cytochrome P450 3A4 (Homo sapiens) (UniProt P08684); test: qHTS Assay for Activators of Cytochrome P450 3A4 (AID 885); conditions: recombinant CYP3A4, Luciferin-PPXE luminescence, 60 min; series mostly up to 57.1 µM; further: nearly all actives have a fitted effect of over 65% in size
How it was run: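 Human CYP3A4 (20 nM) with Luciferin-PPXE at 25 uM (its KM) in 200 mM KPO4; 10 min compound preincubation, then NADPH regeneration and 60 min reaction at RT. Luciferin read by luminescence; normalized to 57 uM ketoconazole full inhibition.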

[12] = target: Cytochrome P450 2C19 (Homo sapiens) (UniProt P33261); test: qHTS Assay for Inhibitors and Substrates of Cytochrome P450 2C19 (AID 899); conditions: recombinant CYP2C19, luciferin-H EGE luminescence; series mostly up to 57.1 µM; further: potency means the concentration at half of the fitted maximal effect; nearly all actives have a fitted effect of over 60% in size
Chain of Cytochrome P450 2C19 (Homo sapiens) (P33261 whole entry, looked up): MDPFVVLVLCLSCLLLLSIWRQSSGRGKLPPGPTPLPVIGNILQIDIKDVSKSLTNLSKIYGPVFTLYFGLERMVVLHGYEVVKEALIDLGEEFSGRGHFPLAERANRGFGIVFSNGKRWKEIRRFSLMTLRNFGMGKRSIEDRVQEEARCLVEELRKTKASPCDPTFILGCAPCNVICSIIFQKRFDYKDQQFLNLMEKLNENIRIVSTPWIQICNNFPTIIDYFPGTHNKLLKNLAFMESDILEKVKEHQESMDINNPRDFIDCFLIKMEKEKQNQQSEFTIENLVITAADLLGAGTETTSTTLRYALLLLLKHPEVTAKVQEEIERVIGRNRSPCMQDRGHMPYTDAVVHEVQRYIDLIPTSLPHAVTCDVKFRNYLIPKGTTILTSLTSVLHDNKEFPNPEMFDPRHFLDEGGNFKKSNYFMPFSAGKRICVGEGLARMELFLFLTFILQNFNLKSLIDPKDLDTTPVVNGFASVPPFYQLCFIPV
How it was run: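 Luminescence readout of luciferin formed from 10uM Luciferin-H EGE (KM level) by 5 nM CYP2C19 in 50mM KPO4. 60 min NADPH-driven reaction at 37C after 10 min compound preincubation; data scaled to 57uM ketoconazole inhibition.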

[13] = target: Dual specificity protein kinase CLK4 (Homo sapiens) (UniProt Q9HAZ1); test: qHTS Assay for Inhibitors of CDC-like Kinase 4 (Kinase-Glo Assay) (AID 1770); conditions: recombinant Clk4, Kinase-Glo ATP depletion luminescence; series mostly up to 66.7 µM; further: nearly all actives have a fitted effect of over 65% in size; further: potency means the concentration at half of the fitted maximal effect
Chain of Dual specificity protein kinase CLK4 (Homo sapiens) (Q9HAZ1 whole entry, looked up): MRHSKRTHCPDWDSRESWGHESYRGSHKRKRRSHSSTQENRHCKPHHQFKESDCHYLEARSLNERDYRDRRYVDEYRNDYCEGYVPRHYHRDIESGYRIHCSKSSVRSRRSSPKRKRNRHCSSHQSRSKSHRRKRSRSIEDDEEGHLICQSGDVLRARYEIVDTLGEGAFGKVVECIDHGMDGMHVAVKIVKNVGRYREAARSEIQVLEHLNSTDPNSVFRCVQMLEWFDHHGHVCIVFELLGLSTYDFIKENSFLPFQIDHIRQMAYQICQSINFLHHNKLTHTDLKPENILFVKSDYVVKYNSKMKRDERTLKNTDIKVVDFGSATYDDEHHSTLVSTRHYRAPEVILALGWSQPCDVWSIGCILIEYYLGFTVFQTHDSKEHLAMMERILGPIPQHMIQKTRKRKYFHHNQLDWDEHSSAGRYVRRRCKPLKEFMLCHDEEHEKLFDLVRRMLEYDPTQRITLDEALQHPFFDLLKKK
How it was run: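 Recombinant human Clk4 (25 nM) phosphorylated RS repeat peptide (100 uM) with 1 uM ATP in Tris pH 7.5/MgCl2/EGTA/DTT/Triton buffer for 4.5 h at room temperature. Residual ATP was quantified by Kinase-Glo luciferase luminescence.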

[14] = target: Dual specificity protein kinase CLK4 (Homo sapiens) (UniProt Q9HAZ1); test: qHTS Assay for Inhibitors of CDC-like Kinase 4 (ADP-Glo Assay) (AID 1771); conditions: recombinant CLK4, ADP-Glo luminescence; series mostly up to 80 µM; further: nearly all actives have a fitted effect of over 70% in size; further: potency means the concentration at half of the fitted maximal effect
How it was run: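 25 nM Clk4 with 100 uM RS repeat peptide and 1 uM ATP (final) in buffer with 2 mM MgCl2, 0.5 mM EGTA, 2.5 mM DTT, 0.01% Triton X-100; 1 h at room temperature; ADP-Glo luminescence for ADP formed.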

[15] = target: Dual specificity protein kinase CLK4 (Homo sapiens) (UniProt Q9HAZ1); test: qHTS Assay for Inhibitors of CDC-like Kinase 4 (ADP-FP Assay) (AID 1795); conditions: Transcreener ADP fluorescence polarization; series mostly up to 50 µM; further: nearly all actives have a fitted effect of over 60% in size; further: potency means the concentration at half of the fitted maximal effect
How it was run: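 Recombinant human Clk4 (6.25 nM) phosphorylated RS repeat peptide (100 uM) with 1 uM ATP in Tris pH 7.5/MgCl2/EGTA/DTT/Triton buffer for one hour. ADP was quantified by Transcreener competitive fluorescence polarization against an ADP calibration curve.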

[16] = target: Ubiquitin carboxyl-terminal hydrolase 1 (Homo sapiens) (UniProt O94782); test: Inhibitors of USP1/UAF1: Pilot qHTS (AID 504865); conditions: purified USP1/UAF1, Ub-rhodamine cleavage fluorescence; series mostly up to 54.9 µM;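 further: rhodamine fluorescence freed from ubiquitin-rhodamine substrate followed over time; top concentration of the series differs between compounds; on the % scale 0 is the no-effect control and ±100 the full control effect; nearly all actives have a fitted effect of over 35% in size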
Chain of Ubiquitin carboxyl-terminal hydrolase 1 (Homo sapiens) (O94782 whole entry, looked up): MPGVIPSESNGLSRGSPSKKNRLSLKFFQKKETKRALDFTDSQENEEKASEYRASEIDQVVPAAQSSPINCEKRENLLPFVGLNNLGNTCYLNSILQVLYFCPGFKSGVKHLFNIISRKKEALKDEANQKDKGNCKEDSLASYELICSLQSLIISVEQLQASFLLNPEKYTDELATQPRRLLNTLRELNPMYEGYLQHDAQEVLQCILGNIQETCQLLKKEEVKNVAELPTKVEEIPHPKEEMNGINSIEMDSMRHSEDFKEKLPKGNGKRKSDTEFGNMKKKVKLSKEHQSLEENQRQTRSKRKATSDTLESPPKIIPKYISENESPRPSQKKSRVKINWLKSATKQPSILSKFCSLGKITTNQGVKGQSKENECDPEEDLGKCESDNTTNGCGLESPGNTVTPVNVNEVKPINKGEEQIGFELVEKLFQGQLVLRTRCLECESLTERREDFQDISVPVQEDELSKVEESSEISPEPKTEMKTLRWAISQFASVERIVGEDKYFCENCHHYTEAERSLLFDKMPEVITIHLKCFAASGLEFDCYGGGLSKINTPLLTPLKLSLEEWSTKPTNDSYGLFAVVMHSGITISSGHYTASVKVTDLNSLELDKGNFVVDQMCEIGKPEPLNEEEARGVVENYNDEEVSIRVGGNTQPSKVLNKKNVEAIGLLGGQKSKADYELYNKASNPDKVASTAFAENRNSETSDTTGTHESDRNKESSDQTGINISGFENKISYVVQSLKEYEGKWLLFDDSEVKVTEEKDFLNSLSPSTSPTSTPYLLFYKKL
How it was run: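 USP1/UAF1 complex (1nM) preincubated with compound 15 min at room temperature, then Ub-Rho substrate (150nM final) added. Fluorescence read kinetically at 480/540 nm, 6 reads every 60 seconds. Buffer: 50mM HEPES pH 7.8, 0.5mM EDTA, 0.1 mg/ml BSA, 1mM TCEP, 0.01% Tween-20.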

[17] = Primary qHTS for small molecule stabilizers of the endoplasmic reticulum resident proteome: Secreted ER Calcium Modulated Protein (SERCaMP) assay (AID 1508630); conditions: SH-SY5Y GLuc-SERCaMP (Gaussia luciferase released on ER calcium loss) secretion, thapsigargin, luminescence; series mostly up to 38.4 µM; further: on the % scale 0 is the no-effect control and ±100 the full control effect
How it was run: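 GLuc-SERCaMP-expressing SH-SY5Y cells, pretreated 16 h with compound, are challenged with thapsigargin to empty ER calcium stores; after 4 h, coelenterazine is added directly to the medium and luminescence is imaged.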

CC(=O)NCCNc1ncnc2ccc(-c3ccc4c(c3)OCO4)cc12
inactive: Potency [1] > 11.4 µM | activity change, negative = inhibition [2] -23.9% | activity change, negative = inhibition [4] 12.4% | activity, negative = inhibition [5] -10.3% | Potency [6] > 46 µM | Potency [7] > 46 µM | Potency [8] | Potency [9] | Potency [11] | Potency [16] | outcome [17]
active: Potency [3] 0.501 µM | Potency [10] 5.01 µM | Potency [12] 6.31 µM | Potency [13] 0.141 µM | Potency [14] 0.0891 µM | Potency [15] 0.126 µM

CC(=O)NCCNc1ncncc1-c1ccccc1CN(C)C
active: Potency [3] 25.1 µM
inactive: Potency [1] > 11.4 µM | activity change, negative = inhibition [2] 1.84% | activity change, negative = inhibition [4] -2.17% | activity, negative = inhibition [5] 0.764% | Potency [6] > 46 µM | Potency [7] > 46 µM | Potency [8] | Potency [9] | Potency [13] | Potency [14] | Potency [15] | Potency [16] | outcome [17]

COc1ccc(Nc2ncc3nc(-c4cccs4)c(=O)n(Cc4cccc(OC)c4)c3n2)cc1
inactive: Potency [1] > 11.4 µM | activity change, negative = inhibition [2] -12.3% | Potency [3] | activity change, negative = inhibition [4] -11.6% | activity, negative = inhibition [5] -8.74% | Potency [6] > 9.22 µM | Potency [7] > 46 µM | Potency [8] | Potency [9] | Potency [13] | Potency [14] | Potency [15] | Potency [16] | outcome [17]

Cn1cc(-c2nc3cnc(Oc4ccccc4)nc3n(Cc3cccs3)c2=O)c2ccccc21
active: Potency [3] 3.16 µM
inactive: Potency [1] > 11.4 µM | activity change, negative = inhibition [2] 7.68% | activity change, negative = inhibition [4] 23.5% | activity, negative = inhibition [5] 11% | Potency [6] > 9.22 µM | Potency [7] > 46 µM | Potency [8] | Potency [9] | Potency [13] | Potency [14] | Potency [15] | Potency [16] | outcome [17]

COc1ccc(-n2c(=O)c(CCc3ccccc3)nc3cncnc32)cc1
active: Potency [3] 25.1 µM
inactive: Potency [1] > 11.4 µM | activity change, negative = inhibition [2] -15.2% | activity change, negative = inhibition [4] -3.92% | activity, negative = inhibition [5] -3.17% | Potency [6] > 9.22 µM | Potency [7] > 46 µM | Potency [8] | Potency [13] | Potency [14] | Potency [15] | Potency [16] | outcome [17]

COCCNc1ccnc(-c2ccccc2C)n1
active: Potency [3] 12.6 µM
inactive: Potency [1] > 11.4 µM | activity change, negative = inhibition [2] -9.97% | activity change, negative = inhibition [4] 3.48% | activity, negative = inhibition [5] 15.6% | Potency [6] > 46 µM | Potency [7] > 46 µM | Potency [8] | Potency [9] | Potency [13] | Potency [14] | Potency [15] | Potency [16] | outcome [17]

COc1ccc(C(=O)N2CCC3(CCCN(Cc4cc(C(F)(F)F)cc(C(F)(F)F)c4)C3)CC2)cc1
inactive: Potency [1] > 11.4 µM | Potency [3] | activity change, negative = inhibition [4] -13.8% | activity, negative = inhibition [5] -8.85% | Potency [7] > 46 µM | Potency [8] | Potency [11] | outcome [17]
